The source of these data is ChEMBL document CHEMBL1961873, “Compounds: GSK PKIS; Assays: Nanosyn kinase panel” (2012).

As usually defined, the inhibition is the relative decrease from the control value, in per cent.

Assay [1] has as its target T1, Ephrin type-B receptor 2 (Homo sapiens) (UniProt P29323).
T1 sequence (whole entry): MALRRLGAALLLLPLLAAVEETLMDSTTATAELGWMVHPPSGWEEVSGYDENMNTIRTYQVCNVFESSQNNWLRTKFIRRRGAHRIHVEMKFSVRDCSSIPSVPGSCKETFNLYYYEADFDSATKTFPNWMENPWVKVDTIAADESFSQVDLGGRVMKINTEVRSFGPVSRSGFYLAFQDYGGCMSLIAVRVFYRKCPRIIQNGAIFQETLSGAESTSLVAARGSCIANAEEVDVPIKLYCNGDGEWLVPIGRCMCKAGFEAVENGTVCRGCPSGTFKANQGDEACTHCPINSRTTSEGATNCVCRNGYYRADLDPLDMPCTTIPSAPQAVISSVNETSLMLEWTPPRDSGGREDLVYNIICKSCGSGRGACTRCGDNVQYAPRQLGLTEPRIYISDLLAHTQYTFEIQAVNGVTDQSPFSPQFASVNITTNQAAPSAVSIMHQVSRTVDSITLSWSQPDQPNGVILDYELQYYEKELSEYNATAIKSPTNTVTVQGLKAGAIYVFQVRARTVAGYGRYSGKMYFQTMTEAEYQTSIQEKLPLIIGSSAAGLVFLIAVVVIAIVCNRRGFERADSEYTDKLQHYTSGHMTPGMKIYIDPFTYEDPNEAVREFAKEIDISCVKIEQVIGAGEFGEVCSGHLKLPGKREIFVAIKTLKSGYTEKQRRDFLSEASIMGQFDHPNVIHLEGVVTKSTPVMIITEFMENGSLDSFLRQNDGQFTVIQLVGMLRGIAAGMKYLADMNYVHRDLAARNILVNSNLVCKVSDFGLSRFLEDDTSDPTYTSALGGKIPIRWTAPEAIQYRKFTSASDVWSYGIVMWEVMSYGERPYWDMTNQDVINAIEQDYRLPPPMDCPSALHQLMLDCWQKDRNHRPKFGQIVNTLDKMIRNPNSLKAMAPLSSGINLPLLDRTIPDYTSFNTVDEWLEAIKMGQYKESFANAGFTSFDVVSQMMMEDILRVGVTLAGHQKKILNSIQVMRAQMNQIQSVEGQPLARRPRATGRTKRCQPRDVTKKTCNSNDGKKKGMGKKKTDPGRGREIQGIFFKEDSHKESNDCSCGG
The following applies: at 1 µM.

The target of assay [2] is T2, Ephrin type-B receptor 3 (Homo sapiens) (UniProt P54753).
T2 sequence (whole entry): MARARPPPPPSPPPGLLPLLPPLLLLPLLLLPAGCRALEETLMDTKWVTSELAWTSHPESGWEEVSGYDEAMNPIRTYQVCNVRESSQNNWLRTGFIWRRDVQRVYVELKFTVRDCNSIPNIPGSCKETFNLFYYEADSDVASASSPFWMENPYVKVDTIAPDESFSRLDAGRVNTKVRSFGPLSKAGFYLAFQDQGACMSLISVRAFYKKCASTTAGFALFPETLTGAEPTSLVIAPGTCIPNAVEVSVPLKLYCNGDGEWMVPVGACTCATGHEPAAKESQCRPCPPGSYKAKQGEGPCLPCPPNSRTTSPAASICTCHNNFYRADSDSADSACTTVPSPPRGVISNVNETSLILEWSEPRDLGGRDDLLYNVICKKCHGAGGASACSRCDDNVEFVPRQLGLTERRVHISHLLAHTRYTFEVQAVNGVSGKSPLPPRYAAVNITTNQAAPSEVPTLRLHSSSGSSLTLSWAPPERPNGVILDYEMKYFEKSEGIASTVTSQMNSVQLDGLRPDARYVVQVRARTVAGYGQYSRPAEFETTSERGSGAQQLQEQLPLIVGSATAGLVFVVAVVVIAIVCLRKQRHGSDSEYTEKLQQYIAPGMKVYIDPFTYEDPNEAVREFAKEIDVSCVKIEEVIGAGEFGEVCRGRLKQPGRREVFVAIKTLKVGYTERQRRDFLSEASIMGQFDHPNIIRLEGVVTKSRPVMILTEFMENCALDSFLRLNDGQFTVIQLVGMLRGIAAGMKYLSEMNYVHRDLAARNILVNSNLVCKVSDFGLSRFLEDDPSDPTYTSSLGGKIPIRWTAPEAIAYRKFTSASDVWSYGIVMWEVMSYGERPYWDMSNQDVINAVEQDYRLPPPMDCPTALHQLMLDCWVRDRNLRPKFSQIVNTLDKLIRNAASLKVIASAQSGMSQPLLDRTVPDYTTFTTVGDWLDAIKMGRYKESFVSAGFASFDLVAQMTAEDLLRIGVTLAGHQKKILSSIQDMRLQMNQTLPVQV
Particulars: at 0.1 µM.

Assay [3] has as its target T2, Ephrin type-B receptor 3 (Homo sapiens). The following applies: at 1 µM.
Assay [4] concerns the target T3, Ephrin type-B receptor 4 (Homo sapiens) (UniProt P54760).
T3 sequence (whole entry): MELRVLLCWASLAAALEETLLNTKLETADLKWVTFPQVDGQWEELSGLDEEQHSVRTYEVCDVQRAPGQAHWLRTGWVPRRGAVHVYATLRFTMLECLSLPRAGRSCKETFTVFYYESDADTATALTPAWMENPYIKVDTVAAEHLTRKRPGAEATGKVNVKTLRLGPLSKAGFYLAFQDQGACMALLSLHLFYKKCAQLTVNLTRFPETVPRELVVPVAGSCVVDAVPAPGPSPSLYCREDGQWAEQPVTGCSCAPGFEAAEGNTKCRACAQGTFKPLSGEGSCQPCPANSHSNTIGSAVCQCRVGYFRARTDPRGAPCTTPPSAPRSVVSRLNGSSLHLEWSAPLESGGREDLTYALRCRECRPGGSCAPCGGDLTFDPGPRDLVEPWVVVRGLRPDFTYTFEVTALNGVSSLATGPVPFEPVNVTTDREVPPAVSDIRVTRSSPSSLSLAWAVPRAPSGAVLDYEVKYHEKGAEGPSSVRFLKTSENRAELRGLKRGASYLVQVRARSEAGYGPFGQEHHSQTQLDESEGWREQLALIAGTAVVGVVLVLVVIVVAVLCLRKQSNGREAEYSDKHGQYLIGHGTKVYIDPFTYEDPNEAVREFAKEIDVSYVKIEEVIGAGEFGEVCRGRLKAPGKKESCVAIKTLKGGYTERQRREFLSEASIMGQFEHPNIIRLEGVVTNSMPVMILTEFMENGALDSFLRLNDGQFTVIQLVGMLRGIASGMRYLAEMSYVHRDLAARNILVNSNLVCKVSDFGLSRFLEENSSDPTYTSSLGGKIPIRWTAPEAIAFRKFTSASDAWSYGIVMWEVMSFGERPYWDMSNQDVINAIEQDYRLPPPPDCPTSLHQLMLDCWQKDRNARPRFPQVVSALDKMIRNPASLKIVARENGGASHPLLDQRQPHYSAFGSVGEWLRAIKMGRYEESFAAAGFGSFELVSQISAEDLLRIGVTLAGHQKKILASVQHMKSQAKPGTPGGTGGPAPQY
Particulars: at 0.1 µM.

The target of assay [5] is T3, Ephrin type-B receptor 4 (Homo sapiens). The following applies: at 1 µM.
Assay [6] addresses Receptor tyrosine-protein kinase erbB-2 (Homo sapiens) (UniProt P04626). The following applies: at 0.1 µM.
The target is the same in assay [7]. The following applies: at 1 µM.
Assay [8] concerns the target Receptor tyrosine-protein kinase erbB-4 (Homo sapiens) (UniProt Q15303). The following applies: at 0.1 µM.
Assay [9] has the same target. The following applies: at 1 µM.
Assay [10] addresses Tyrosine-protein kinase Fer (Homo sapiens) (UniProt P16591). Particulars: at 0.1 µM.
Assay [11] shares this target. Particulars: at 1 µM.
In assay [12] the target is Tyrosine-protein kinase Fes/Fps (Homo sapiens) (UniProt P07332). The following applies: at 0.1 µM.
Assay [13] has the same target. Particulars: at 1 µM.
Assay [14] deals with Fibroblast growth factor receptor 1 (Homo sapiens) (UniProt P11362). The following applies: at 0.1 µM.
Chain of Fibroblast growth factor receptor 1 (Homo sapiens) (P11362 22-822 limits assumed): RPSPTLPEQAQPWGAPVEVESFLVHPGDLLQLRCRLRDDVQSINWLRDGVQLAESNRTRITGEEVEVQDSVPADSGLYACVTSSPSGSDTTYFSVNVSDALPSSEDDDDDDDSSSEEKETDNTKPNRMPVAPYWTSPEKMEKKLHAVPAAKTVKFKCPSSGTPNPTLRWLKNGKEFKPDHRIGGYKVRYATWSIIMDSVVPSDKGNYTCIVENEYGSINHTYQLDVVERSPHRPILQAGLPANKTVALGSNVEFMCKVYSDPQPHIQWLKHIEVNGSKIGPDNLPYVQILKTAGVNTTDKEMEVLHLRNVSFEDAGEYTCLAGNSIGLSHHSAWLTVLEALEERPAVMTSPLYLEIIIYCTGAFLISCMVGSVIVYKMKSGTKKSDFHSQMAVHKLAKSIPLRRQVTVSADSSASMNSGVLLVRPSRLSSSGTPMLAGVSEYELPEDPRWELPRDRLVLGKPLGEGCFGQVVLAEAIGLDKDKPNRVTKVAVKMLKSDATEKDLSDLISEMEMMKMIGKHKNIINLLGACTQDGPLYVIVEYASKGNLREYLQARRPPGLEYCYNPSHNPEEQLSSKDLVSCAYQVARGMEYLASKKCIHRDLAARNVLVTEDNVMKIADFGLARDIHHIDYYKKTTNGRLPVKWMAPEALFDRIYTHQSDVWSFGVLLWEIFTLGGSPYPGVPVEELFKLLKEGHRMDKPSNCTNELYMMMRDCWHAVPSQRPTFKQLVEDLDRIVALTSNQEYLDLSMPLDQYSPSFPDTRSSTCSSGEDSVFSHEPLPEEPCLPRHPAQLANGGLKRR
The target is the same in assay [15]. The following applies: at 1 µM.
Assay [16] deals with Fibroblast growth factor receptor 2 (Homo sapiens) (UniProt P21802). The following applies: at 0.1 µM.
Assay [17] has the same target. The following applies: at 1 µM.
In assay [18] the target is Fibroblast growth factor receptor 3 (Homo sapiens) (UniProt P22607). Particulars: at 0.1 µM.
Chain of Fibroblast growth factor receptor 3 (Homo sapiens) (P22607 23-806 limits assumed): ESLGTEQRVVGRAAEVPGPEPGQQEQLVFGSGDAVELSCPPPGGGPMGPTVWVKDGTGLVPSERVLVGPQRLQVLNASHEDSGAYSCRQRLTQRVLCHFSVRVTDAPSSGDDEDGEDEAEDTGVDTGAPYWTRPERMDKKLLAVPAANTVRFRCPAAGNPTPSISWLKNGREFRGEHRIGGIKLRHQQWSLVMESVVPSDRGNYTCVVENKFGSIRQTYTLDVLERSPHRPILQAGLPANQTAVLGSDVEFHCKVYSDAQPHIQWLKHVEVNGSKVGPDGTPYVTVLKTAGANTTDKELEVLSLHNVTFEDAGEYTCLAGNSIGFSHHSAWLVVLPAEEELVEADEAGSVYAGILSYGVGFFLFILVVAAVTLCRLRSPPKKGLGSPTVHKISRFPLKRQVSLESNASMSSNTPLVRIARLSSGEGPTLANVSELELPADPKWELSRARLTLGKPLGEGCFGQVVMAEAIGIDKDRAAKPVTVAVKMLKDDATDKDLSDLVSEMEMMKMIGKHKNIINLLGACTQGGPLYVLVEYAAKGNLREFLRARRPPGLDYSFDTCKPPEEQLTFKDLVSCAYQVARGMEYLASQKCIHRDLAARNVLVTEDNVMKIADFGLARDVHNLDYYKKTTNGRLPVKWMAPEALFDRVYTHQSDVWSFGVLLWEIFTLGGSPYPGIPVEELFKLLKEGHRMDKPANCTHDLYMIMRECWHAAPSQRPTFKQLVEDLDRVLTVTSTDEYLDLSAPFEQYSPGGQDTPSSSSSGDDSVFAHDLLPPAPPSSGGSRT
For assay [19] the target is unchanged. The following applies: at 1 µM.
The target in assay [20] is Fibroblast growth factor receptor 4 (Homo sapiens) (UniProt P22455). The following applies: at 0.1 µM.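 Further: values are mean percent inhibition of FGFR4.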
Chain of Fibroblast growth factor receptor 4 (Homo sapiens) (P22455 22-802 limits assumed): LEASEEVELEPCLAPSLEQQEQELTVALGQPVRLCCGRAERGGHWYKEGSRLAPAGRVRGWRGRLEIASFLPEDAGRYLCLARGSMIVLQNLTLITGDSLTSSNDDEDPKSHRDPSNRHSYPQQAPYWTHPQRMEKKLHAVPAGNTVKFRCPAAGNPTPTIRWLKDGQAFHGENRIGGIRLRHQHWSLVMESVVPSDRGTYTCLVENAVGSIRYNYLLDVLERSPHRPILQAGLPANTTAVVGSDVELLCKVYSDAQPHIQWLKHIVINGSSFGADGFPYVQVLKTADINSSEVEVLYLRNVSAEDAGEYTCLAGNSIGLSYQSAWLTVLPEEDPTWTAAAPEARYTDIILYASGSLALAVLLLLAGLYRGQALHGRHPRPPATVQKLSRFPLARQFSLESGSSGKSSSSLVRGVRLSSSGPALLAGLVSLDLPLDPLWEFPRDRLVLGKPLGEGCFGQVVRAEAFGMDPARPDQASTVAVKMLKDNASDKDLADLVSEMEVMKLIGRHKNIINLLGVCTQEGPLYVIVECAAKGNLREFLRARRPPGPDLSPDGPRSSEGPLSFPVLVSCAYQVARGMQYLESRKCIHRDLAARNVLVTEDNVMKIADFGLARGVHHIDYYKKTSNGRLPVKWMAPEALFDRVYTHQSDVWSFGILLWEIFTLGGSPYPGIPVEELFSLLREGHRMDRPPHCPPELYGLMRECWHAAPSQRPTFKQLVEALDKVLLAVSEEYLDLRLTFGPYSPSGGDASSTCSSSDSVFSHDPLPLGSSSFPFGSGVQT

Chain of Receptor tyrosine-protein kinase erbB-2 (Homo sapiens) (P04626 whole entry): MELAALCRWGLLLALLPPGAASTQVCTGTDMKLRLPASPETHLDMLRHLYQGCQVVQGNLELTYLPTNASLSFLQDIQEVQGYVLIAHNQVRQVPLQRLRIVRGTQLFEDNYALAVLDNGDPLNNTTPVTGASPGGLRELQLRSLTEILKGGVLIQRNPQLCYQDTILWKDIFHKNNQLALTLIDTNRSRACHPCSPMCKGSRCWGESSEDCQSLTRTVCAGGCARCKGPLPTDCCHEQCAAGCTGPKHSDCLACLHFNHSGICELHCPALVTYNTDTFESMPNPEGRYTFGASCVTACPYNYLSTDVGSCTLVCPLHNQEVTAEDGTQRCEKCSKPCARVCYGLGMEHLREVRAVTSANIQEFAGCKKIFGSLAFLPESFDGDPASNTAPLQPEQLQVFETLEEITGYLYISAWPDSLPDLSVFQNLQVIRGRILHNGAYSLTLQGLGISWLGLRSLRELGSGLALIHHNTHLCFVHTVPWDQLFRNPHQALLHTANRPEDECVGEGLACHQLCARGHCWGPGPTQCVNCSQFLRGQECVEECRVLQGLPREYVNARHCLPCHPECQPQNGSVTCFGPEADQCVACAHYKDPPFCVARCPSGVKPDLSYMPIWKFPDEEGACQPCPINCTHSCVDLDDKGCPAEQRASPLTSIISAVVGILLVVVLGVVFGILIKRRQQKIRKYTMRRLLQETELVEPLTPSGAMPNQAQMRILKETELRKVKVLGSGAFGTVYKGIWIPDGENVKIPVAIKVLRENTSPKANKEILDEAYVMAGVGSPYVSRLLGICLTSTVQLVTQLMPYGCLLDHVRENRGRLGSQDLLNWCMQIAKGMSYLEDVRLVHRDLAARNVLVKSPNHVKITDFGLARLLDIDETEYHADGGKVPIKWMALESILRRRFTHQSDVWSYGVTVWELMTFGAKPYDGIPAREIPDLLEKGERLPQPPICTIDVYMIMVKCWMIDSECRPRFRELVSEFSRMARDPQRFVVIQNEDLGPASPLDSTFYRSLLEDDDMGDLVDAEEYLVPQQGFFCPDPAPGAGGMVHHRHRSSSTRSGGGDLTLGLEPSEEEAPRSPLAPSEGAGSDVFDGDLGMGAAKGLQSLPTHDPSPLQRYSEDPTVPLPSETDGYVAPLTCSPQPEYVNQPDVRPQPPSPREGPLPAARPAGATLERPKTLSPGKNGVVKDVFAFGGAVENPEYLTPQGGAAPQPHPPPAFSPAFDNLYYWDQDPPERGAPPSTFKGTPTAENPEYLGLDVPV
Chain of Receptor tyrosine-protein kinase erbB-4 (Homo sapiens) (Q15303 whole entry): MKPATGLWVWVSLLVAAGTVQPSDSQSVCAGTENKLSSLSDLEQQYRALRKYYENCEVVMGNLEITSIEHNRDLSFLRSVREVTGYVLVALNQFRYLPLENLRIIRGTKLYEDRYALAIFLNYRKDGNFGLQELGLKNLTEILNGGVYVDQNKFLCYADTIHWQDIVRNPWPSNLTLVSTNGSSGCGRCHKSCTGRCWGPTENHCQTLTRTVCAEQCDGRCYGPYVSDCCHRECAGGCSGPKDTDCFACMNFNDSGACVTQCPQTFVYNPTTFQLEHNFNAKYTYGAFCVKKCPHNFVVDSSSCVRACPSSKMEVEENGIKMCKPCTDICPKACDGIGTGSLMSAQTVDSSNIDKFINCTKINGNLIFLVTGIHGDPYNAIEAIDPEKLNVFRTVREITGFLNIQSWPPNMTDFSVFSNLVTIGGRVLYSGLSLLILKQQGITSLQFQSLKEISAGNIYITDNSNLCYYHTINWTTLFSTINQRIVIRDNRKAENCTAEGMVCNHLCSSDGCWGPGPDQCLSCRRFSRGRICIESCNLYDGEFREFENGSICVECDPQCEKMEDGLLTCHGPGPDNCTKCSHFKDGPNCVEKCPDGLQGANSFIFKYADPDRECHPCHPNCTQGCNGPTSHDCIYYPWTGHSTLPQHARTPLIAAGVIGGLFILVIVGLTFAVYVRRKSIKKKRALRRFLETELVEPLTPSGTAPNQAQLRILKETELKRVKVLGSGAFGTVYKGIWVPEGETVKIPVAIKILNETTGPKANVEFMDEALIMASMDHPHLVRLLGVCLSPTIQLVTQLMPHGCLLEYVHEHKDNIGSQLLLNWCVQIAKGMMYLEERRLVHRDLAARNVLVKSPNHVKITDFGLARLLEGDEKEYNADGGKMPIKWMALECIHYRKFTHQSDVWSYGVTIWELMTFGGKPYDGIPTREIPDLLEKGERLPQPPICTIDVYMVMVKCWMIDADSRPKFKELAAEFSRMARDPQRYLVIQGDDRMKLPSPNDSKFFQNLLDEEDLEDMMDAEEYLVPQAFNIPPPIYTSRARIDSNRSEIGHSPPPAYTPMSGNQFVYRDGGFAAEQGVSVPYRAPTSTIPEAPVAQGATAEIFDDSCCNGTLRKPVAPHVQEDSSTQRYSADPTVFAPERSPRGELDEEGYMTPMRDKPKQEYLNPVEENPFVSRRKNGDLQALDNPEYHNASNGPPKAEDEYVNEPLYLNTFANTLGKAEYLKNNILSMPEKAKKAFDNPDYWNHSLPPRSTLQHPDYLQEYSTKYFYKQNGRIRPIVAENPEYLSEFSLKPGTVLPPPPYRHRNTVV

As to `Nc1nonc1-c1nc2cnccc2n1C1CCCCC1`, the inhibition is -8.8% in [1]; -1.43% in [2]; -4.08% in [3]; -3.41% in assay [4]; -1.63% in assay [5]; -3.46% in assay [6]. The inhibition in assay [7] is -1.33%; in assay [8], -5.14%; in assay [9] it was -5.19%; in assay [10], -1.75%; in assay [11] it was 1.83%; in assay [12] it was -2.28%. In addition, the inhibition was -1.92% in assay [13]; -7.32% in assay [14]; -4.22% in assay [15]; -6.69% in assay [16]; -0.47% in assay [17]; -2.79% in assay [18]. Also, the results for the inhibition in [19] and in [20] were -2.23% and -1.75%, respectively.
For the compound `Cc1cc(-c2ccco2)cc(C)c1/C=C/c1cncc(-c2nn[nH]n2)c1`, the inhibition in assay [1] was determined as 3.46%; in assay [2], 0.39%; in [3], 4.16%; in assay [4], 0.18%; in assay [5], 2.02%; in assay [6], 3.01%. Further, the inhibition was 3.5% in assay [7]; 2.03% in assay [8]; 15.7% in assay [9]; 4.17% in assay [10]; 7.85% in [11]; 1.75% in assay [12]. Further, the inhibition in assay [13] was 1.63%; in assay [14], -0.88%; in [15] it was 2.5%; in [16] it was 1.69%; in assay [17] it was 1.54%; in assay [18], -0.36%. The inhibition in [19] was 3.17%; in [20], 1.4%.
For the compound `CCn1c(-c2nonc2N)nc2c(C#CCN)ncc(OCCCN)c21`, the inhibition in assay [1] is -5.25%; in [2] it was -7.45%; in [3], 1.18%; in assay [4], -2.64%; in assay [5] it was -2.62%; in assay [6], -3.17%. Further, the inhibition was 3.87% in [7]; -7.51% in [8]; 2.14% in assay [9]; 5.14% in assay [10]; 6.76% in assay [11]; -1.95% in [12]. In addition, the inhibition is -1.62% in assay [13]; -2.75% in assay [14]; 2.12% in assay [15]; -1.49% in [16]; 0.4% in assay [17]; -4.55% in assay [18]. In addition, the inhibition is -3.83% in [19] and -2.34% in assay [20].
As for `Fc1ccc(-c2ncn(C3CCNCC3)c2-c2ccnc(Oc3ccccc3)n2)cc1`, the inhibition in assay [1] was 5.52%; in assay [2], -0.53%; in assay [3] it was -0.5%; in assay [4], -4.2%; in assay [5], 1.66%; in [6], 9.4%. The inhibition in assay [7] is 10.7%; in assay [8], 10.8%; in assay [9] it was 15.3%; in assay [10], 1.63%; in assay [11], 0.16%; in [12], 1.02%. The inhibition in assay [13] was 1.03%; in assay [14], -5.35%; in [15], -7.09%; in assay [16] it was -0.63%; in assay [17], -3.24%; in assay [18], -1.57%. Also, the inhibition in assay [19] was -4.55%; in [20] it was -2.7%.
Regarding `NS(=O)(=O)c1ccc(N/C=C2\C(=O)Nc3ccc4ncsc4c32)cc1`, the inhibition in assay [1] worked out at 18.1%; in assay [2], 2.97%; in [3], 4.36%; in assay [4] it was 0.08%; in [5], 8.11%; in assay [6] it was 2.78%. Also, the inhibition amounted to 5.6% in assay [7]; 8.52% in assay [8]; 10.8% in assay [9]; 0.16% in [10]; 13.1% in assay [11]; 3.55% in [12]. Also, the inhibition in [13] is 7.01%; in assay [14] it was 5.4%; in assay [15] it was 32.8%; in [16], 18.8%; in assay [17], 53.3%; in [18] it was 17.1%. Also, the inhibition in [19] was found to be 56.7%; in [20], 1.61%.
As to `COc1cccc(COc2cc(-n3cnc4ccccc43)sc2C(N)=O)c1`, the inhibition in assay [1] is 0.89%; in assay [2] it was 0.5%; in [3], 2.27%; in assay [4], -2.06%; in assay [5], 1.33%; in assay [6], 2.53%. For the same compound, the inhibition in assay [7] was 2.65%; in [8], 1.74%; in assay [9] it was 13.2%; in assay [10], -2.66%; in [11] it was 3.72%; in assay [12], 0.11%. Besides, the inhibition in assay [13] is 0.56%; in assay [14], -3.37%; in assay [15], -0.23%; in [16], -0.92%; in assay [17] it was 3.02%; in assay [18], -1.31%. The figures for the inhibition in assay [19] and in assay [20] were 0.24% and -1.48%, respectively.
For the compound `CCn1c(-c2nonc2N)nc2c(C#CC(C)(C)O)ncc(OC[C@@H]3CCCN3)c21`, the inhibition in [1] is -3.01%; in assay [2] it was -0.27%; in assay [3] it was 0.62%; in assay [4] it was -1.76%; in assay [5] it was 1.1%; in assay [6], 0.95%. In addition, the inhibition in assay [7] was 3.51%; in assay [8], 1.3%; in [9] it was 7.9%; in [10], -1.38%; in [11], 0.7%; in assay [12], 2.01%. In addition, the inhibition in [13] was 4.12%; in assay [14], -0.74%; in [15] it was 0.08%; in [16], -1.27%; in assay [17], 0.8%; in [18], -3.24%. Moreover, the inhibition in assay [19] was determined as 0.67%; in assay [20], 2.54%.
